Experiment [1] is described as follows: Her2 expression decrease, cell viability multiplex – SKBR3 breast tumor cells, AlphaScreen, ATP viability, primary screen (AID 461;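 active = Her2 level under about 52% in both replicate screens, with viability over 70% of control, limit read from the data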;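 as to Her2 level: lower value means less Her2 protein in the cells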;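 as to viability: percent of carrier control wells set as 100% viability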). Particulars: SKBR3 Her2 protein level, 18-24 h, measured here: SKBR3 viability, ATP luminescence, at 10 µM.
Experiment [2] concerns the target Receptor tyrosine-protein kinase erbB-2 (Homo sapiens) (UniProt P04626). The experiment is described as above. Particulars: 18-24 h, at 10 µM, stronger effect = lower value.
Experiment [3] can be described thus: reduced viability of SK-BR-3 breast cancer cells – cell-based, 24 h, human, pilot screen (AID 572;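 active = viability at or below 10% of carrier control in both of two separate runs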;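 also: compound exposure lasted between 18 and 24 h rather than exactly 24 h; 100% = carrier-treated control wells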). Particulars: SK-BR-3 viability, CellTiter-Glo luminescence, at 10 µM, stronger effect = lower value.
Experiment [4] in a line: HUVEC growth inhibition – cell-based, human, primary screen (AID 575;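 active = viability at or below 30% in both replicate assays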;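 also: 100% = median of untreated cell wells with 0.1% DMSO on each plate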). The note with it: HUVEC proliferation, CellTiter-Glo luminescence, 72 h; at 10 µM; stronger effect = lower value. (In general: ATP-based viability assays read luminescence as a measure of living cells.)
Experiment [5] is described as follows: H69AR cell proliferation blockers – human, duplicate replicates, primary screen (AID 580;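 active = viability at or under a set limit in both replicates, limit being median viability minus 3 SD, cut at about 48% in these data, passing the limit was not always enough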;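 also: 100% = mean luminescence of untreated wells and 0% = no signal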). Particulars: H69AR lung tumor cells viability, ATP luminescence, 72 h; at 10 µM; stronger effect = lower value.
A short description of experiment [6]: MRP1 drug-resistance reversers in H69AR cells – cell-based, doxorubicin co-treatment, pilot screen (AID 601;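 active = viability loss from added drug above about 55%, and viability with drug at most 40%, in both replicates, limit read from the data, passing the limit was not always enough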). The note with it: CellTiter-Glo, 72 h, at 10 µM; for differential viability (reversal): stronger effect = higher value.
The nature of experiment [7]: yeast transport mutant growth inhibition pilot in 384-well plates, post-Golgi transport modulator project (AID 636; in the data active = inhibition above about 31%). The note with it: absorbance 615 nm, about 18 h, stronger effect = higher value.
Experiment [8] can be described thus: growth suppression of yeast trafficking mutant, preliminary HTS, modulators of trafficking downstream of Golgi apparatus project, 1536-format plate, OD 615 nm (AID 637; in the data active = inhibition above about 30%). Particulars: yeast transport mutant growth, absorbance 615 nm, 18 h; stronger effect = higher value.
Experiment [9] is described as follows: S. cerevisiae growth inhibition in permissive medium (OD615), pilot counter-assay for S. cerevisiae lifespan shortening project, permissive growth control (AID 705;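 active = growth inhibition above 25% in both replicates, a cutoff set 3 SD above the mean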). Particulars: OD615, 24 h, at 10 µM, stronger effect = higher value.
Experiment [10] in a line: S. cerevisiae growth inhibition in restrictive medium, OD615, pilot screen, restrictive growth control, yeast lifespan reduction project (AID 706;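 active = growth inhibition above a set limit, 3 SD over mean compound inhibition, in both replicates, cut at about 43% in these data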;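 also: modified DeaD lifespan yeast strain shifted to restrictive glucose medium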). The note with it: OD615, 48 h, at 10 µM, stronger effect = higher value.
Experiment [11] can be described thus: doxorubicin toxicity protection in MRP-1 cells – H69AR cells, CellTiter-Glo, duplicate, MRP-1 activator project, pilot screen (AID 807;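 active = viability increase at or above a cutoff of the median across tested compounds plus 3 SD, cut at about 8.5% in these data, passing the limit was not always enough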;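 also: compound pretreatment 18-22 h then 72 h combined with doxorubicin; 0% = doxorubicin alone and 100% = vehicle without doxorubicin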). The note with it: H69AR viability with doxorubicin, CellTiter-Glo luminescence; at 10 µM; stronger effect = higher value.
Experiment [12] in a line: viability of HCT116 without oncogenic beta-catenin – human colon tumor cells, pilot screen (AID 823;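 active = cell viability at or below a set limit in both duplicate runs, the limit being the all-compound median minus 4 SD, cut at about 23% in these data, passing the limit was not always enough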;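 also: 0% = wells killed by 20 µM Hyamine and 100% = untreated DMSO cell wells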). Particulars: HCT116 beta-catenin knockout viability, CellTiter-Glo, 60 h; at 10 µM; stronger effect = lower value.
Experiment [13] can be described thus: viability of PTEN-null HCT116 cells – cell-based, HCT116 clonal line, CellTiter-Glo, pilot screen (AID 824).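 Also: 0% = 20 µM Hyamine control and 100% = vehicle cell control.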 The note with it: HCT116 PTEN-deleted viability, 60 h, at 10 µM, stronger effect = lower value.
Experiment [14] in a line: RAM pathway blockade in budding yeast – dse1pr::URA3 reporter, 5-FOA selection, pilot screen (AID 869;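 active = inhibition over a set limit, the all-compound mean plus 3 SD, in both replicate runs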;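 also: 0% = DMSO wells with no growth and 100% = 10 µM 1-NA-PP1 with full growth; RAM network block rescues cells from 5-FOA so hits raise OD615 growth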). Particulars: S. cerevisiae dse1pr::URA3 5-FOA growth, OD615, 2 d; at 10 µM; stronger effect = higher value; strain carries analog-sensitive mutant Cbk1 kinase.
Experiment [15] is described as follows: RAM signaling pathway blockade in yeast – S. cerevisiae, Pdr1DBD-CYC8 efflux-inhibited sensitized strain, primary screen (AID 1298;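 active = RAM network inhibition above 8.4% in each of two replicates, 3 SD over the compound average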;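 also: 0% = DMSO untreated cells without growth and 100% = 10 µM 1-NA-PP1 full growth; higher means more yeast growth rescued from 5-FOA killing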). The note with it: S. cerevisiae cbk1-as DSE1-URA3 strain, 5-FOA growth OD615, 2 d; at 50 µM; stronger effect = higher value.
The mark [16] stands for this setting: H69AR cells + 2 uM doxorubicin, measured here: viability with 2 uM doxorubicin, stronger effect = lower value.
Where [17] appears, read: H69AR cells, compound alone cytotoxicity.

The values below come from PubChem BioAssay.

SMILES strings stand for the structures. Inconclusive results are not listed. The source made the active and inactive calls.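 The calls were made as follows, unless noted: active = viability at or below 27.92% in each of two runs, the all-compound median minus 4 SD; inconclusive = no clear call, values can overlap the other calls; inactive = the rest.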

Chain of Receptor tyrosine-protein kinase erbB-2 (Homo sapiens) (P04626 whole entry, looked up): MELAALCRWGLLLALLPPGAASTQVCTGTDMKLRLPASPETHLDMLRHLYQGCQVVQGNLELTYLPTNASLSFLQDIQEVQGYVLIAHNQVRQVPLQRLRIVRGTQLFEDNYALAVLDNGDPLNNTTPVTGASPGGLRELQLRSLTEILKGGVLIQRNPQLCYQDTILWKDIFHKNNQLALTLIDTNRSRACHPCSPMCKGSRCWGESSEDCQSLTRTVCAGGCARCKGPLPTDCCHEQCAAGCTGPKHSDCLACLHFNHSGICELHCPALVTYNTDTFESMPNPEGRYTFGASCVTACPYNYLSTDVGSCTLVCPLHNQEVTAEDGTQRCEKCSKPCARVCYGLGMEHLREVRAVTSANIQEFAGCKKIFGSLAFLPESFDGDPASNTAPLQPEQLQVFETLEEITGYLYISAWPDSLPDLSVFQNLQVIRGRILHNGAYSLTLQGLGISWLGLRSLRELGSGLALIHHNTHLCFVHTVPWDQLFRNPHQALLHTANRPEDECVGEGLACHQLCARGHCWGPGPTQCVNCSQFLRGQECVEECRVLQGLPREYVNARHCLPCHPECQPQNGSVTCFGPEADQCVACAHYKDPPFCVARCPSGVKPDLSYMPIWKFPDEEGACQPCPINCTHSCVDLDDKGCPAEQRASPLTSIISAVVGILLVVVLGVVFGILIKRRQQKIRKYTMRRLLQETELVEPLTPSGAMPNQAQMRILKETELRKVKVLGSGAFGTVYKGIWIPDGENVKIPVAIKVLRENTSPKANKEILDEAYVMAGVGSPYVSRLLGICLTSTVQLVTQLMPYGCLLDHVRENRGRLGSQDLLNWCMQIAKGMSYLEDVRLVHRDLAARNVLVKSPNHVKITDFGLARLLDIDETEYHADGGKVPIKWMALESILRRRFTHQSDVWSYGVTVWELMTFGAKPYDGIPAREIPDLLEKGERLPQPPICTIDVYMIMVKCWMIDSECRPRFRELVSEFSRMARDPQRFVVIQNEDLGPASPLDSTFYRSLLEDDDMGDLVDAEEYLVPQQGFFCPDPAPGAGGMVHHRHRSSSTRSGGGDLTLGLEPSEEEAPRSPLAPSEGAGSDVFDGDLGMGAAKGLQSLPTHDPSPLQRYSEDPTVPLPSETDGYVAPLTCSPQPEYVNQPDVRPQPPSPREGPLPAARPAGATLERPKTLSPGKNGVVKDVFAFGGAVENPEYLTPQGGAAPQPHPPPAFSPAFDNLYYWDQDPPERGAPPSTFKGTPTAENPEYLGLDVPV

What is called viability is a read-out of living cells in per cent, often relative to untreated cells. The term inhibition denotes the drop in the measured response relative to a control, in per cent. Consider `CCOC(=O)C(C(=O)OCC)C(C)C#CCN1CCCCC1` (stereo not drawn), for which the viability is 91.5% in experiment [1]; 91.5% (inactive) in [3]; 87.2% (inactive) in experiment [4]; 90.4% (inactive) in experiment [5]; 89.2% in [6] (setting [16]); 90.4% in [6] (setting [17]). For the same compound, the viability in experiment [12] is 93.9% (inactive); in experiment [13] it was 97% (inactive). Also, in experiment [2], the Her2 level was 116% (inactive). The differential viability (reversal) in [6] (H69AR cells + 2 uM doxorubicin) is 1.13% (inactive). The inhibition in experiment [7] was -3.08% (inactive); in [8] it was -5.5% (inactive); in [14], -0.12% (inactive). Also, the growth inhibition was -2.21% (inactive) in [9] and -1.49% (inactive) in experiment [10]. For the same compound, the viability increase in experiment [11] was -2.18% (inactive). In experiment [15], the RAM network inhibition is 7.5% (inactive).
On to `CC1Cn2c(nnc2-c2ccc(F)cc2)S1` (stereo not drawn), for which the viability is 112% in experiment [1]; 112% (inactive) in [3]; 107% (inactive) in experiment [4]; 93.7% (inactive) in experiment [5]; 95.2% in experiment [6] (setting [16]); 93.7% in experiment [6] (setting [17]). The viability in experiment [12] was 112% (inactive); in experiment [13], 101% (inactive). Besides, in experiment [2], the Her2 level is 105% (inactive). In [6] (H69AR cells + 2 uM doxorubicin), the differential viability (reversal) is -1.42% (inactive). Also, the inhibition was -2.4% (inactive) in [7], -4% (inactive) in [8] and 1.92% (inactive) in experiment [14]. Moreover, the growth inhibition is -9.71% (inactive) in experiment [9] and -14.2% (inactive) in [10]. Further, the viability increase in [11] was -0.42% (inactive). Also, the RAM network inhibition in experiment [15] was 3.35% (inactive).
With `COc1ccc(-c2nc(CSCC(=O)NCc3ccc4c(c3)OCO4)c(C)o2)cc1OC`, the viability is 98% in [1]; 98% (inactive) in experiment [3]; 92.9% (inactive) in experiment [4]; 84.9% (inactive) in [5]; 92% in experiment [6] (setting [16]); 84.9% in experiment [6] (setting [17]). In addition, the values for the viability in experiment [12] and in experiment [13] were 84.7% (inactive) and 74.1% (inactive), respectively. Also, the Her2 level in [2] is 108% (inactive). Further, in [6] (H69AR cells + 2 uM doxorubicin), the differential viability (reversal) was -7.12% (inactive). The inhibition is -4% (inactive) in [7], 1.5% (inactive) in experiment [8] and 0.57% (inactive) in experiment [14]. Besides, the results for the growth inhibition in experiment [9] and in experiment [10] were -13.4% (inactive) and -12.2% (inactive), respectively. Also, the viability increase in experiment [11] is -3.57% (inactive). The RAM network inhibition in experiment [15] is 6.3% (inactive).
Turning to `Cn1c(C(=O)NCC2CCCO2)cc2c(=O)n(C)c3ccccc3c21` (stereo not drawn), the viability is 95% in experiment [1]; 95% (inactive) in experiment [3]; 84.8% (inactive) in experiment [4]; 83.6% (inactive) in experiment [5]; 75.1% in [6] (setting [16]); 83.6% in experiment [6] (setting [17]). The figures for the viability in experiment [12] and in [13] were 92.9% (inactive) and 90.7% (inactive), respectively. Moreover, in experiment [2], the Her2 level was 89% (inactive). Further, in experiment [6] (H69AR cells + 2 uM doxorubicin), the differential viability (reversal) was 8.52% (inactive). Moreover, the inhibition in [7] is -2.31% (inactive); in experiment [8] it was 2.17% (inactive); in experiment [14], 2.33% (inactive). Further, the values for the growth inhibition in [9] and in [10] were -6.67% (inactive) and 12.4% (inactive), respectively. Besides, in [11], the viability increase was -4.43% (inactive). Besides, the RAM network inhibition in experiment [15] is 0.71% (inactive).
For the compound `O=C(NCc1ccc2c(c1)OCO2)C1CCC(CNc2c(N3CCCCC3)c(=O)c2=O)CC1` (stereo not drawn), the viability in experiment [1] is 92.5%; in [3], 92.5% (inactive); in [4], 94% (inactive); in experiment [5], 98.9% (inactive); in [6] (setting [16]), 91.9%; in experiment [6] (setting [17]), 98.9%. Further, the viability was 94.6% (inactive) in experiment [12] and 88.9% (inactive) in experiment [13]. Also, in experiment [2], the Her2 level is 106% (inactive). For the same compound, in [6] (H69AR cells + 2 uM doxorubicin), the differential viability (reversal) is 7% (inactive). Moreover, the inhibition in [7] is 0.64% (inactive); in [8], -2.17% (inactive); in experiment [14], 1% (inactive). The growth inhibition in experiment [9] was -2.47% (inactive); in [10], 4.78% (inactive). The viability increase in [11] is -2.93% (inactive). The RAM network inhibition in experiment [15] is -0.46% (inactive).
For `CCOC(=O)C(CC)(CCC(=O)O)c1csc(N)n1` (stereo not drawn), the viability in experiment [1] was 99%; in experiment [3] it was 99% (inactive); in experiment [4] it was 101% (inactive); in [5] it was 102% (inactive); in experiment [6] (setting [16]), 94.2%; in experiment [6] (setting [17]) it was 102%. For the same compound, the viability was 96.8% (inactive) in experiment [12] and 98.3% (inactive) in experiment [13]. The Her2 level in experiment [2] is 98.5% (inactive). Moreover, the differential viability (reversal) in [6] (H69AR cells + 2 uM doxorubicin) is 7.83% (inactive). The inhibition is -8.4% (inactive) in [7], -2.74% (inactive) in [8] and 0.94% (inactive) in experiment [14]. In addition, the growth inhibition in experiment [9] was -4.72% (inactive); in experiment [10], -9.94% (inactive). Also, the viability increase in experiment [11] is -1.31% (inactive). In addition, in experiment [15], the RAM network inhibition is -1.93% (inactive).
With `CC(C)CCNC(=O)Cn1c(NCCC(C)C)nc2c1c(=O)n(C)c(=O)n2C`, the viability is 121% in [1]; 121% (inactive) in [3]; 102% (inactive) in experiment [4]; 93.7% (inactive) in experiment [5]; 94% in experiment [6] (setting [16]); 93.7% in [6] (setting [17]). Further, the viability in experiment [12] is 98.2% (inactive); in [13], 92.8% (inactive). The Her2 level in experiment [2] is 118% (inactive). In experiment [6] (H69AR cells + 2 uM doxorubicin), the differential viability (reversal) was -0.345% (inactive). Further, the inhibition in experiment [7] is 1.73% (inactive); in experiment [8], -2.5% (inactive); in [14] it was 0.94% (inactive). Also, the results for the growth inhibition in experiment [9] and in experiment [10] were -4.12% (inactive) and -0.68% (inactive), respectively. For the same compound, the viability increase in experiment [11] is -1.31% (inactive). Further, the RAM network inhibition in [15] was -0.63% (inactive).
On to `CCOC(=O)c1sc2nc(NC(=O)C(C)(C)C)sc2c1C`, for which the viability in [1] was 104%; in experiment [3], 104% (inactive); in [4], 62.8% (inactive); in [5], 79.3% (inactive); in experiment [6] (setting [16]), 67.5%; in [6] (setting [17]), 79.3%. The figures for the viability in experiment [12] and in [13] were 74.5% (inactive) and 74% (inactive), respectively. For the same compound, the Her2 level in [2] is 75.5% (inactive). Besides, the differential viability (reversal) in experiment [6] (H69AR cells + 2 uM doxorubicin) is 11.9% (inactive). Also, the results for the inhibition in experiment [7], in experiment [8] and in experiment [14] were -3.73% (inactive), -4.59% (inactive) and -0.52% (inactive), respectively. Also, the growth inhibition was -1.74% (inactive) in experiment [9] and 5.62% (inactive) in experiment [10]. In addition, in experiment [11], the viability increase was -4.43% (inactive). Moreover, the RAM network inhibition in experiment [15] was 3.13% (inactive).
Take `Cc1c(NC(=O)c2ccc(CN3CCc4ccccc4C3)cc2)c(=O)n(-c2ccccc2)n1C`: the viability is 95% in experiment [1]; 95% (inactive) in [3]; 94.3% (inactive) in experiment [4]; 98.8% (inactive) in experiment [5]; 94.3% in [6] (setting [16]); 98.8% in experiment [6] (setting [17]). The viability in experiment [12] was 79.6% (inactive); in experiment [13], 84.4% (inactive). In [2], the Her2 level was 109% (inactive). Further, the differential viability (reversal) in experiment [6] (H69AR cells + 2 uM doxorubicin) is 4.51% (inactive). Besides, the inhibition in experiment [7] was -5.64% (inactive); in experiment [8], -4.83% (inactive); in experiment [14], 0.845% (inactive). Further, the growth inhibition was -4.14% (inactive) in experiment [9] and -6.79% (inactive) in experiment [10]. Besides, in experiment [11], the viability increase is 0.51% (inactive). The RAM network inhibition in [15] was 5.97% (inactive).
